Source: PubChem BioAssay (National Center for Advancing Translational Sciences (NCATS))
Rows were chosen to be rich in hits. Some 4.7% of all compounds tested hit in one or more screens of this group.
D1 antagonist: antagonists of human D1 dopamine receptor | P21728 | HEK293 TREx D1 cells, calcium flux, dopamine EC80; active compounds read low | activity change, negative = inhibition, % at 10 µM | hit rate 3.2% among 360,000 | AID 504652; in the data active means activity change below about -30%; further: on the % scale 0 is the no-effect control and ±100 the full control effect
Target sequence (P21728 whole entry, looked up): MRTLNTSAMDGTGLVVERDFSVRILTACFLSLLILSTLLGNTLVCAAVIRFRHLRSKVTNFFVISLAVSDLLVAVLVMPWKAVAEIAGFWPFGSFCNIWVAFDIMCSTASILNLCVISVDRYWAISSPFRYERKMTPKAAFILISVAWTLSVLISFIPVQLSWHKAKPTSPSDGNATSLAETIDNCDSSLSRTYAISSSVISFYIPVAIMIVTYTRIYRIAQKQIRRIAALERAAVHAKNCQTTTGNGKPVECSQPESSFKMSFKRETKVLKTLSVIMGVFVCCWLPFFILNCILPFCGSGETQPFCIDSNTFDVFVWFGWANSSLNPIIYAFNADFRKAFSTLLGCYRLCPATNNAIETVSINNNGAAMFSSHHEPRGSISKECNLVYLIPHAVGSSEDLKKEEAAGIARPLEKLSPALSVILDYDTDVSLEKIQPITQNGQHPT
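Tetracycline-induced HEK293 Trex D1 cells, force-coupled to calcium, dye-loaded; compounds added and read 180 s, then EC80 dopamine added and calcium flux tracked kinetically another 180 s.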
TRHR ag: activates the human TRH receptor. P34981. TRHR cells, calcium flux fluo-8, FDSS agonist mode. activation, % at 2 µM. hit rate 0.18% among 360,000. AID 493084; further: 0% is about no effect
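Steps: seed TRHR cells overnight; add fluo-8 no-wash Ca dye, RT 30 min–1.5 h; record 10 s baseline; pin-transfer compounds; monitor fluorescence 1 cycle/s for the agonist window. Calcium increases flag candidate agonists.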
TRHR enhancer: TRH receptor (human) allosteric enhancement | hit rate 0.66% among 360,000 | TRHR cells, fluo-8 calcium fluorescence, EC20 TRH enhancement | AID 493056 | enhancement, % at 2 µM; in the data active means enhancement above about 30%; further: 0% is about no effect
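TRHR-expressing cells loaded with fluo-8 calcium dye were read kinetically (ex 480/em 530) during compound addition, then stimulated with an EC20 of TRH (10 nM final). Enhancement of the Gq-mediated intracellular calcium response was scored.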
D1 agonist: agonists of human D1 dopamine receptor; AID 504660; HEK293 T-REx D1 cells, calcium flux, agonist mode; activation, % at 2 µM; P21728; hit rate 1% among 360,000; further: 0% is about no effect
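Agonism was scored from calcium flux recorded over 180 s (1 read/s) after pintool compound addition, following a 10-cycle baseline. Cells were inducible force-coupled HEK293 TREx D1, plated overnight at 30 C and loaded with no-wash calcium dye.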
D1 potentiator: human D1 dopamine receptor positive modulation | P21728 | HEK293 TREx D1 cells, calcium flux, dopamine EC20 potentiation | potentiation, % at 10 µM | hit rate 0.036% among 360,000 | AID 504651; in the data active means potentiation above about 30%; further: 0% is about no effect
The depositor's hits bear a star; ! = not confirmed by another sample. Unless noted, no stated cut-off is given here; in the data, active means activation above about 30%; inactive means the rest.

How did Cc1ccc(CNC(=O)C2CCN(Cc3nc(-c4cccc(Br)c4)oc3C)CC2)cc1 do in these assays?
D1 antagonist: -10; TRHR ag: 0; TRHR enhancer: 7; D1 agonist: -3; D1 potentiator: -1

Results for Cc1ccc(CCNC(=O)c2cn(C)c3ccc(S(=O)(=O)N4CCC(C)CC4)cc3c2=O)cc1 ?
D1 antagonist: 0; TRHR ag: 0; TRHR enhancer: -10; D1 agonist: -2; D1 potentiator: 5

How did CN=c1scc(-c2cccs2)n1/N=C/c1ccccc1O do in these assays?
D1 antagonist: -14; TRHR ag: 0; TRHR enhancer: 5; D1 agonist: -1; D1 potentiator: 1

What do the screens show for `O=C(Nc1ccccc1)c1sc(N2CCOCC2)nc1-c1ccccc1`?
D1 antagonist: -1; TRHR ag: 0; TRHR enhancer: -5; D1 agonist: 2; D1 potentiator: -7

What do the screens show for `COc1cc(-c2nc(SCC(=O)Nc3ccc(C)cc3)c(-c3ccc(F)cc3)[nH]2)cc(OC)c1OC`?
D1 antagonist: -35*; TRHR ag: -1; TRHR enhancer: 6; D1 agonist: 4; D1 potentiator: -5

Results for CC1Cc2cc(S(=O)(=O)NCc3ccc(N(C)C)cc3)ccc2N1C(=O)C1CCC1 (centres undefined) ?
D1 antagonist: -16; TRHR ag: 0; TRHR enhancer: 45*; D1 agonist: 6; D1 potentiator: 1

What do the screens show for `Cc1cccc(NS(=O)(=O)c2ccc(C(=O)NCC3CCCO3)cc2)c1C` (centres undefined)?
D1 antagonist: -15; TRHR ag: 1; TRHR enhancer: -5; D1 agonist: 14; D1 potentiator: -7

What do the screens show for `CNCc1c(OCc2ccccc2)ccc2ccccc12`?
D1 antagonist: -45*; TRHR ag: 1; TRHR enhancer: 3; D1 agonist: 25; D1 potentiator: -20

Results for Cc1ccc(NC(=O)CSC2=NN3CCCC(=O)N=C3S2)cc1Cl ?
D1 antagonist: -39*; TRHR ag: -1; TRHR enhancer: 7; D1 agonist: 25

What do the screens show for `COC(=O)c1ccccc1NC(=O)Cc1noc2ccc(C)cc12`?
D1 antagonist: -21; TRHR ag: 0; TRHR enhancer: 10; D1 agonist: -1; D1 potentiator: -4

Results for CC(=O)Nc1ccc(NC(=O)C(Cc2ccccc2)NS(=O)(=O)c2ccc3c(c2)oc(=O)n3C)cc1 (centres undefined) ?
D1 antagonist: 1; TRHR ag: 0; TRHR enhancer: -2; D1 agonist: 1; D1 potentiator: -1

How did CC(=O)c1ccc(N=C2NC(=O)C(CO)(CO)S2)cc1 do in these assays?
D1 antagonist: 0; TRHR ag: 1; TRHR enhancer: -7; D1 agonist: 2; D1 potentiator: -1

How did OCCOCCNc1ncnc2c1cnn2-c1ccc(Cl)cc1 do in these assays?
D1 antagonist: 8; TRHR ag: 0; TRHR enhancer: -4; D1 agonist: 2; D1 potentiator: 2

How did O=C(NC1CC(=O)N(c2cccc(F)c2)C1)c1cccs1 (centres undefined) do in these assays?
TRHR ag: 0; TRHR enhancer: -6; D1 agonist: 0; D1 potentiator: 0

Results for ClC1(Cl)CC1CSc1nc2ccccc2[nH]1 (centres undefined) ?
D1 antagonist: -34*; TRHR ag: -1; TRHR enhancer: 0; D1 agonist: 5; D1 potentiator: -3

What do the screens show for `CC1(c2ccc(OC(F)F)cc2)NC(=O)N(CC(=O)Nc2ccc(F)cc2)C1=O` (centres undefined)?
D1 antagonist: -1; TRHR ag: 7; TRHR enhancer: 11; D1 agonist: 19; D1 potentiator: -4

What do the screens show for `COc1ccc(Cl)cc1NC(=O)Nc1cccc([N+](=O)[O-])c1C`?
D1 antagonist: -64*; TRHR ag: 1; TRHR enhancer: -1; D1 agonist: 7; D1 potentiator: -17

What do the screens show for `COc1cccc(CNC(=O)CCCn2c(=O)c3cccn3c3ccc(F)cc32)c1OC`?
D1 antagonist: 12; TRHR ag: 0; TRHR enhancer: 2; D1 agonist: 2; D1 potentiator: -1

How did COc1cccc2sc(Nc3nnc(-c4ccccc4Cl)o3)nc12 do in these assays?
D1 antagonist: -8; TRHR ag: 11; TRHR enhancer: -1; D1 agonist: 43*; D1 potentiator: 3

What do the screens show for `Cc1ccc(N(C)S(=O)(=O)c2ccc(-c3cnc(C4CC4)o3)cc2)cc1`?
D1 antagonist: -32*!; TRHR ag: 1; TRHR enhancer: 5; D1 agonist: 13; D1 potentiator: -3

How did COc1ccc(CNC(=O)c2cc3c(=O)n(Cc4ccco4)ccc3nc2C)cc1 do in these assays?
D1 antagonist: -35*; TRHR ag: 0; TRHR enhancer: 7; D1 agonist: 1; D1 potentiator: -7

Results for COc1ccc(N(Cc2cccs2)C(=O)c2ccc(OC)c(Cl)c2)cc1 ?
D1 antagonist: -8; TRHR ag: 1; TRHR enhancer: -8; D1 agonist: 8; D1 potentiator: -2

How did Cc1ccc(C)c(C(C)NC(=S)NCc2ccc(F)cc2)c1 (centres undefined) do in these assays?
D1 antagonist: 7; TRHR ag: 0; TRHR enhancer: 12; D1 agonist: 93*; D1 potentiator: 0

What do the screens show for `CC(=O)N1CCCc2cc(S(=O)(=O)N(C)CC(=O)Nc3ccc(C(C)C)cc3)ccc21`?
D1 antagonist: -11; TRHR ag: 0; TRHR enhancer: -1; D1 agonist: 7; D1 potentiator: -4

Results for CCOc1ccc(NS(=O)(=O)c2ccc(C(=O)N3CCCC(C)C3)cc2)cc1 (centres undefined) ?
D1 antagonist: -52*; TRHR ag: 0; TRHR enhancer: 9; D1 agonist: 59*; D1 potentiator: 6

How did COc1ccc(C(=O)OC(C(=O)c2ccccc2)c2ccccc2)cc1 (centres undefined) do in these assays?
D1 antagonist: -30*; TRHR ag: 1; TRHR enhancer: 4; D1 agonist: 13; D1 potentiator: -8

What do the screens show for `CCC1Cc2c(nc(N)c3c(N)nc(N4CCCCC4)c(C#N)c23)O1` (centres undefined)?
D1 antagonist: -31*; TRHR ag: 0; TRHR enhancer: -14; D1 agonist: 0; D1 potentiator: -5

How did O=[N+]([O-])c1ccc(N2N=C(c3ccccc3)CC2c2ccccc2O)cc1 (centres undefined) do in these assays?
D1 antagonist: 2; TRHR ag: 24; TRHR enhancer: 13; D1 agonist: 63*; D1 potentiator: -9

What do the screens show for `CCOC(=O)c1ccc(CC(=O)c2ccc(O)c(O)c2O)o1`?
D1 antagonist: -48*; TRHR ag: 2; TRHR enhancer: -2; D1 agonist: 7; D1 potentiator: 1

How did CC(=O)Nc1ccc(C(=O)OCC(=O)c2cccc([N+](=O)[O-])c2)cc1 do in these assays?
D1 antagonist: -7; TRHR ag: -1; TRHR enhancer: 0; D1 agonist: 4; D1 potentiator: -12
